The results in this text go back to PubChem BioAssay (NCI).

Test systems include NCI-H23 lung; NCI-H226 lung; NCI-H322M lung; HOP-62 NSCLC; NCI-H460 lung; HOP-92 NSCLC; NCI-H522 lung; A549/ATCC NSCLC; 786-0 renal; COLO 205 colon; DU-145 prostate; K-562 leukemia; MALME-3M melanoma; MDA-MB-231 breast; RXF 393 renal; SF-268 CNS; SF-295 CNS; SF-539 CNS; UACC-257 melanoma; M14 melanoma.
Common to all, as to assay: NCI-60 one-dose screen, 48 h (100 = growth as untreated, 0 = no growth, -100 = all killed)
Conditions in all cases: 10 µM unless noted

Each structure is given as a SMILES string. Compounds without any hit were thinned out: in the full panel of roughly 83,000, 20% have a hit.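 Testing used 96-well plates and a 48-hour single-concentration exposure. Example: -40 means 40% of the starting cells died.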 Unmarked numbers belong to inactive results. Activity calls are given as the source filed them. Rule for the calls: active = growth percent below 10; inactive = the rest.

In the case of `O=[N+]([O-])c1ccc([Se]C2CCCCC2Cl)c([N+](=O)[O-])c1` (stereo unspecified), the growth in the experiment on NCI-H23 lung was 40.3%; with NCI-H226 lung it was 73.5%; in the experiment with NCI-H322M lung it was 55.7%; with HOP-62 NSCLC, 7.16% (active); in the experiment with NCI-H460 lung it was 57.7%; in the experiment on HOP-92 NSCLC, 53.8%. Moreover, the growth in the experiment on NCI-H522 lung was 63.3%; with A549/ATCC NSCLC it was 45.5%; in the experiment on 786-0 renal, 128%; in the experiment with COLO 205 colon it was 102%; in the experiment with DU-145 prostate, 82.1%; in the experiment on K-562 leukemia, 105%. The growth in the experiment on MALME-3M melanoma was 69.8%; in the experiment on MDA-MB-231 breast it was 61.7%; in the experiment with RXF 393 renal, 67.7%; with SF-268 CNS, 14.3%; in the experiment with SF-295 CNS it was -41.3% (active); in the experiment with SF-539 CNS, -87.3% (active). The growth is 59.2% in the experiment on UACC-257 melanoma and 40.2% in the experiment with M14 melanoma.
Take `COC(=O)[C@H](Cc1c[nH]c2ccccc12)NC(=O)[C@@H](OC)[C@@H]1Cc2cc3cc(OC4CC(OC5CC(O)C(O)C(C)O5)C(O)C(C)O4)c(C)c(O)c3c(O)c2C(=O)[C@H]1OC1CC(OC2CC(OC3CC(C)(O)C(O)C(C)O3)C(O)C(C)O2)C(O)C(C)O1` (stereo partly specified): the growth in the experiment on NCI-H23 lung is -20.3% (active); in the experiment with NCI-H226 lung, -38.6% (active); with NCI-H322M lung, 6.45% (active); in the experiment on HOP-62 NSCLC, 9.74% (active); in the experiment with NCI-H460 lung, 6.58% (active); in the experiment with HOP-92 NSCLC, -13.9% (active). Also, the growth was -28.2% (active) in the experiment with NCI-H522 lung; 12.7% in the experiment on A549/ATCC NSCLC; 1.54% (active) in the experiment on 786-0 renal; -39.5% (active) with COLO 205 colon; 12.5% with DU-145 prostate; 4.37% (active) with K-562 leukemia. For the same molecule, the growth in the experiment on MALME-3M melanoma is -47% (active); in the experiment with MDA-MB-231 breast, -14% (active); in the experiment with RXF 393 renal it was -85.9% (active); in the experiment with SF-268 CNS, -10.1% (active); in the experiment with SF-295 CNS, -6.35% (active); in the experiment with SF-539 CNS it was -35.3% (active). Moreover, the growth in the experiment with UACC-257 melanoma was -5% (active); with M14 melanoma it was -60.2% (active).
Regarding `CC1CN1CCCCN1CC1C` (stereo unspecified), the growth is 109% in the experiment on NCI-H23 lung; 106% in the experiment on NCI-H226 lung; 101% in the experiment on NCI-H322M lung; 109% with HOP-62 NSCLC; 104% in the experiment with NCI-H460 lung; 88.2% in the experiment with HOP-92 NSCLC. Besides, the growth is 66.4% with NCI-H522 lung; 101% in the experiment on A549/ATCC NSCLC; 103% in the experiment on 786-0 renal; 115% with COLO 205 colon; 105% in the experiment on DU-145 prostate; 83.6% with K-562 leukemia. The growth with MALME-3M melanoma was 103%; with MDA-MB-231 breast, 125%; in the experiment with RXF 393 renal, 115%; in the experiment with SF-268 CNS, 98.6%; with SF-295 CNS, 101%; with SF-539 CNS it was 103%. In the experiment with UACC-257 melanoma, the growth is 83.9%.
On to `c1cnc2[nH]cc(-c3csc(-c4cn(CCCCN5CCCCC5)c5ccccc45)n3)c2c1`, for which the growth in the experiment on NCI-H23 lung was 95.2%; in the experiment with NCI-H226 lung it was 95.3%; in the experiment with NCI-H322M lung it was 87.4%; in the experiment with HOP-62 NSCLC it was 82.4%; with NCI-H460 lung it was 76.3%; in the experiment with HOP-92 NSCLC, 48.3%. The growth in the experiment with NCI-H522 lung is 98.5%; in the experiment on A549/ATCC NSCLC it was 83.6%; in the experiment with 786-0 renal it was 80.7%; in the experiment with COLO 205 colon it was 6.47% (active); with DU-145 prostate it was 107%; in the experiment on K-562 leukemia, 10.9%. Also, the growth in the experiment on MALME-3M melanoma is 92.8%; in the experiment on MDA-MB-231 breast, 83.3%; in the experiment on RXF 393 renal, 87.3%; in the experiment with SF-268 CNS it was 86.1%; in the experiment with SF-295 CNS, 94.8%; in the experiment on SF-539 CNS, 86.5%. Moreover, the growth with UACC-257 melanoma is 112%; with M14 melanoma, 50.2%.
As to `CC[CH2][Sn]([Cl])([Cl])[CH2]CC`, the growth was 76.9% with NCI-H23 lung; 86.4% in the experiment with NCI-H226 lung; 131% in the experiment on NCI-H322M lung; 82.4% in the experiment with HOP-62 NSCLC; 107% in the experiment on NCI-H460 lung; 110% in the experiment on HOP-92 NSCLC. For the same molecule, the growth is -87.2% (active) in the experiment on NCI-H522 lung; 99.3% with A549/ATCC NSCLC; 73.8% with 786-0 renal; 44.2% with COLO 205 colon; 106% with DU-145 prostate; 30.6% in the experiment on K-562 leukemia. Further, the growth with MALME-3M melanoma is 21%; with MDA-MB-231 breast, 81.6%; with RXF 393 renal it was 51.1%; in the experiment with SF-268 CNS, 83.2%; in the experiment with SF-295 CNS, 96.1%; with SF-539 CNS it was 80.4%. Also, in the experiment on UACC-257 melanoma, the growth was 67%.
`N#CC1(c2ccccc2)CCN(Cc2ccccc2)CC1`: the growth with NCI-H23 lung is 98.9%; in the experiment on NCI-H226 lung, 101%; with NCI-H322M lung it was 144%; in the experiment with HOP-62 NSCLC it was 106%; with NCI-H460 lung, 104%; in the experiment on HOP-92 NSCLC, 51.8%. The growth in the experiment on NCI-H522 lung is 92.6%; with A549/ATCC NSCLC, 99.5%; in the experiment with 786-0 renal it was 101%; with COLO 205 colon, 105%; with DU-145 prostate, 107%; with K-562 leukemia, 98.3%. Besides, the growth with MALME-3M melanoma was 138%; with MDA-MB-231 breast, 110%; with RXF 393 renal it was 105%; with SF-268 CNS it was 94.9%; in the experiment on SF-295 CNS it was 89.9%; in the experiment with SF-539 CNS it was 107%. In addition, the growth with UACC-257 melanoma was 115%.
With `CC[C@H](C)[C@H](NC(=O)[C@H]1CCCCN1C)C(=O)N(C)[C@H](C[C@@H](OC(C)=O)c1cccc(C(=O)N[C@@H](Cc2ccccc2)C[C@H](C)C(=O)O)n1)C(C)C`, the growth was 24.3% in the experiment with NCI-H23 lung; 19.7% with NCI-H226 lung; 45.2% in the experiment on NCI-H322M lung; 1.64% (active) in the experiment with HOP-62 NSCLC; 7.49% (active) in the experiment on NCI-H460 lung; 37% in the experiment with HOP-92 NSCLC. Further, the growth is -12.8% (active) in the experiment with NCI-H522 lung; 11.4% in the experiment with A549/ATCC NSCLC; 23.1% in the experiment on 786-0 renal; -66.1% (active) in the experiment with COLO 205 colon; -16.1% (active) in the experiment on DU-145 prostate; 7.77% (active) in the experiment with K-562 leukemia. In addition, the growth with MALME-3M melanoma is 64.1%; with MDA-MB-231 breast, -0.17% (active); in the experiment on RXF 393 renal, 31.2%; in the experiment on SF-268 CNS, 18%; in the experiment with SF-295 CNS, 2.98% (active); with SF-539 CNS, -10.7% (active). In addition, the growth in the experiment on UACC-257 melanoma is 47.9%.
